# D2 ag-1: agonists of human D2 dopamine receptor; activation, % at 2 µM; HEK293 T-REx D2 cells, calcium flux agonist mode; 0.53% of 340,000 active;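 active = activation over 3 SD above normal in the single-dose calcium agonist read, cut at about 30% in these data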
# Target sequence (P14416 whole entry, looked up): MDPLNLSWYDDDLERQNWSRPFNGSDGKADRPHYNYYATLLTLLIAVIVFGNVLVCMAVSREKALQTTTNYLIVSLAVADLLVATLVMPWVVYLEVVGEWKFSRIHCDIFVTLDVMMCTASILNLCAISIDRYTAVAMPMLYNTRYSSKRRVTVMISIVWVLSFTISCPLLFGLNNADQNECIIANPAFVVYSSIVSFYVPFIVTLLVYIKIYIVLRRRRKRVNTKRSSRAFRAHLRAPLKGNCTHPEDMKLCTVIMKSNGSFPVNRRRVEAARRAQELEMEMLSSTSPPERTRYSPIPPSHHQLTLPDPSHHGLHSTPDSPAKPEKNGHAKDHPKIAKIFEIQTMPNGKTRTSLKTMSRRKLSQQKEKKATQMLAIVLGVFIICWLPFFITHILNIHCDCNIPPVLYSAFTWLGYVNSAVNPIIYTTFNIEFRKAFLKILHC
#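 Agonism is scored from calcium flux in a force-coupled, inducible HEK293 cell line expressing D2, read kinetically for 180 s after compound addition against dopamine controls.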
# D2 PAM-1: positively modulates the human D2 dopamine receptor allosterically. P14416. HEK293 T-REx D2, calcium flux, EC20 dopamine potentiation. potentiation, % at 10 µM. 0.34% of 340,000 active. AID 485347;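 active = potentiation over 3 SD above the plate norm, cut at about 30% in these data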
#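 Calcium flux readout, no-wash dye, 1 read/s. Inducible HEK293 Trex D2 line, overnight 30 C. Compound alone 180 s (agonist flags), then EC20 dopamine, another 180 s to score potentiation.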
# D2 antagonist: antagonists of human D2 dopamine receptor. P14416. HEK293 TREx D2 cells, calcium flux, dopamine EC80. inhibition, % at 10 µM. 2% of 340,000 active. AID 485344; in the data active = inhibition above about 30%; inactive = below that, where a call was filed
#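 Compounds are added to dye-loaded, induced HEK293 T-REx cells coupled to calcium release via D2; after a 3 min kinetic read an EC80 dopamine stimulus is given and fluorescence is recorded for 3 more min.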
# D2 ag-2: agonists of human D2 dopamine receptor (beta-arrestin); AID 624465; 0.084% of 360,000 active; activation, % (test concentration not listed); P14416; DiscoveRx PathHunter D2 beta-arrestin, luminescence, 90 min; 100% = 57 uM dopamine signal; in the data active = activation above about 40%; inconclusive = between about 15% and that limit
#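 DiscoveRx PathHunter D2 beta-arrestin cells (2,100/well) attached overnight, then compound-stimulated 90 min at 37 C in HBSS/10 mM HEPES/0.1% Tween-20 buffer; beta-galactosidase complementation read by luminescence after 1 h at ambient temperature. Dopamine 57 uM final (EC100) as control.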
# D2 PAM-2: positive allosteric modulators of human D2 dopamine receptor. P14416. DiscoveRx D2 beta-arrestin cells, luminescence, 90 min; 100% = 57 uM dopamine signal. potentiation, % (test concentration not listed). 0.23% of 360,000 active; in the data active = potentiation above about 50%; inconclusive = mostly about 30% to 49%
#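 D2 cells co-treated with compound plus 50 nM dopamine (EC20) for 90 min at 37 deg C to detect potentiation. Beta-arrestin recruitment was read as enzyme-fragment luminescence after 1 h at ambient temperature. Full response was set by 57 uM dopamine.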
# Numbers stand for hits; . = inactive; ? = inconclusive; / = not tested or not shown; ! = not active in a repeat. Compounds with a hit are over-represented: about 2.4% of the library has one in this group of screens.
SMILES,D2 ag-1,D2 PAM-1,D2 antagonist,D2 ag-2,D2 PAM-2
CC(=O)NC1CC2CCC(C1)N2Cc1ccc(C)cc1 (stereo not given),.,.,51,.,.
FC(F)(F)c1ccccc1NC(=S)N1CCCC1,.,.,.,.,.
COC(=O)c1ccc(C2C(Oc3ccccc3)C(=O)N2CCc2ccc(F)cc2)cc1 (stereo not given),.,.,36,.,.
O=C(Nc1ccc2c(c1)OCO2)C1CCCCC1,.,.,.,.,.
CCC(C)NC(=S)N(Cc1cc2cc(C)ccc2n2nnnc12)CC(C)(C)NC(C)C (stereo not given),.,.,.,.,.
CCCOC(=O)c1ccc(Nc2nc3ccccc3nc2-n2nc(C)cc2C)cc1,.,.,/,/,/
Cc1ccc(Nc2nnc(SC(C)C(=O)NCC3CCCO3)s2)cc1C (stereo not given),.,.,.,.,.
O=C(CN1CCN(c2ccccc2F)CC1)c1ccc(O)c(O)c1,61.1,.,.,.,.
Cc1ccc(N2CCN(S(=O)(=O)c3cc(C(=O)Nc4cc(Cl)cc(Cl)c4)ccc3F)CC2C)cc1 (stereo not given),/,.,/,/,/
Cc1ccc(C2CC(C(F)(F)F)n3ncc(C(=O)NCc4ccco4)c3N2)cc1 (stereo not given),.,.,37.2,.,.
CCOc1ccc(CCNC(=O)CN2C(=O)COc3ccc(S(=O)(=O)N4CCC(C)CC4)cc32)cc1,.,.,/,/,/
COc1ccccc1N1CCN(C2CCCN(Cc3cc(F)cc(F)c3)C2)CC1 (stereo not given),.,.,41,.,.
CC1CCCc2sc3nc(SCC(=O)c4ccc(Br)cc4)nc(N)c3c21 (stereo not given),/,.,/,/,/
COc1ccc(OC)c(NC(=O)CCN2CCN(C)CC2)c1,.,.,.,.,.
COc1ccc(N2CCN(C(CNC(=O)c3ccco3)c3ccco3)CC2)cc1 (stereo not given),.,.,.,.,.
CCC(C)Sc1nc2c(c(=O)[nH]c(=O)n2C)n1CC(O)COc1ccccc1C (stereo not given),.,.,30,.,.
COc1ccc(-n2nc3c(N4CCC(C(=O)NCc5cccc(F)c5)CC4)nnc(C)c3c2C)cc1,.,.,/,/,/
COc1ccccc1N1CCN(c2nc3c(S(=O)(=O)c4ccccc4)nnn3c3ccc(Cl)cc23)CC1,.,.,/,/,/
CCOc1cc(C2c3c(-c4cc(C)ccc4O)n[nH]c3C(=O)N2CCCOC(C)C)ccc1O (stereo not given),.,.,/,/,/
O=C1CCCCCC1C1(O)C(=O)Nc2ccccc21 (stereo not given),.,42,.,.,.
CCOc1ccc(OCC)c2sc(C)nc12,.,37,.,.,.
C=CCn1c(COc2ccccc2)nnc1SC(C)C(=O)N/N=C/c1cc(Cl)ccc1O (stereo not given),.,.,.,.,58
CC1CCCN(CCCNC(=O)c2ccc3c(c2)N(Cc2ccc(F)cc2)C(=O)c2ccccc2S3=O)C1 (stereo not given),.,.,74,.,.
Cc1cc(C)nc(OC(C(=O)O)C(OCC(C)C)(c2ccccc2)c2ccccc2)n1 (stereo not given),.,.,.,.,71.5
CCOC(=O)c1c(SCC(=O)Nc2nc(C)cs2)nc(=O)[nH]c1C,.,.,32,.,.
SMILES,D2 ag-1,D2 PAM-1,D2 antagonist,D2 ag-2,D2 PAM-2
CN(C)c1ccc(N=Cc2cccn2C)cc1,.,31,.,.,.
O=C(CCC1N=C2c3ccccc3N=C(SCc3ccccc3Cl)N2C1=O)NCc1cccs1 (stereo not given),.,.,/,/,/
O=S(=O)(Nc1c(O)ccc2ccccc12)c1ccccc1,/,/,/,42,.
COc1cc(C(=O)Nc2ccccc2N2CCCCC2)cc(OC)c1OC,.,.,.,.,.
CS(=O)(=O)N1CCCC(C(=O)NCCCN2CCC(Cc3ccccc3)CC2)C1 (stereo not given),.,.,46,.,.
CCCOc1ccc(N)cc1N,.,.,.,.,66
CCOC(=O)c1c(C)[nH]c(C)c1C(=O)COC(=O)COc1ccc(Cl)c(C)c1,.,.,.,.,.
Cc1c[nH]c2cccc(OCC(CNC(C)(C)C)OC(=O)c3ccccc3)c12 (stereo not given),.,.,70,.,.
O=C(c1ccc(F)cc1)N1CCCC(N2CCN(Cc3ccc4c(c3)OCO4)CC2)C1 (stereo not given),.,.,.,.,.
O=S(=O)(NCCc1nnc2ccc(SCc3cccnc3)nn12)c1ccccc1,.,31.8,.,.,.
COc1cccc(CC(=O)Nc2ccc3nc(N4CCC(C)CC4)cc(C)c3c2)c1,.,.,/,/,/
COc1ccc(NC(=O)N2CCC(C(=O)c3ccc4c(c3)OCCO4)CC2)cc1,.,32.6,.,.,.
COCCNC(=O)c1c[nH]c2ccc(S(=O)(=O)N3CCOCC3)cc2c1=O,.,.,46,.,.
O=C(CCCCCn1c(=O)[nH]c2ccsc2c1=O)N1CCN(C2CCCCC2)CC1,.,.,53,.,.
Nc1no[n+]([O-])c1-c1ccccc1,.,.,.,.,.
O=C(Nc1ccc(F)cc1F)C1CCN(S(=O)(=O)c2ccc3[nH]c(=O)ccc3c2)CC1,.,/,/,/,/
CCc1nc(SCC(=O)Nc2cc(C)ccc2OC)c2c(C)c(C)sc2n1,.,.,43.8,.,.
Cc1ccc(S(=O)(=O)N2CCN(C(=O)COC(=O)c3cc([N+](=O)[O-])ccc3NCCO)CC2)c(C)c1,/,/,/,.,.
COc1ccc(Br)c(C(=O)Nc2cc3c(cc2N2CCCC2)n(C)c(=O)c(=O)n3C)c1,.,.,/,/,/
O=C(ON=C1CCN(S(=O)(=O)c2ccccc2)CC1)c1cccc(Cl)c1,.,34,.,.,.
Cc1cc(=O)[nH]c2nnc(SCc3cccc(F)c3)n12,.,.,/,/,/
N#Cc1cccc(NC(=O)COC(=O)c2ccc[n+]([O-])c2)c1,/,/,/,.,.
COc1ccc(C2=NOC(Cn3nc(C(=O)NCc4ccco4)cc3-c3ccccc3)C2)cc1 (stereo not given),.,.,.,.,.
CC(CNC(=O)c1ccc2c(c1)nc1n2CCOC1)c1ccccc1 (stereo not given),.,.,/,/,/
CC(C)(C)NC(=O)C1c2ccccc2Oc2ccccc21,.,.,47,.,.
SMILES,D2 ag-1,D2 PAM-1,D2 antagonist,D2 ag-2,D2 PAM-2
COc1ccc(N=Cc2sc(O)c3ccccc23)cc1,.,.,.,?,113.3
CCC(=O)N1CCc2cc(Br)cc(S(=O)(=O)Nc3ccccc3C(=O)OC)c21,.,.,/,/,/
COc1cc(-c2noc(C)c2C#CC2(N)CCCCC2)cc(OC)c1OC,.,.,.,.,.
OC(COc1ccc2c(c1)OCO2)CN1CCc2ccccc2C1 (stereo not given),.,.,42,.,.
CCCCCCN(C(=O)CCCCCN1C(=O)NC(c2ccc(-c3ccccc3)cc2)C(C(=O)OCc2ccccc2)=C1C)C(C(=O)NCCCC)C1CCCCC1 (stereo not given),.,.,.,/,/
COc1ccccc1CNC(=O)c1cc2c(=O)oc3ccc(C)cc3c2s1,.,.,/,/,/
FC(F)(F)c1ccnc(N2CCN(Cc3cnc(-c4ccccc4)[nH]3)CC2)c1,.,.,90,.,.
CCCCCC(=O)Nc1ccc2oc(-c3cncc(Br)c3)nc2c1,.,.,.,.,.

# Screening data as filed in PubChem BioAssay.
